In assay [1] the target is Death-associated protein kinase 1 (Homo sapiens) (UniProt P53355). The conditions noted are these: at 1 µM.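 Note: each value is a mean inhibition figure.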
The target in assay [2] is T1, Serine/threonine-protein kinase DCLK2 (Homo sapiens) (UniProt Q8N568).
T1 sequence (whole entry): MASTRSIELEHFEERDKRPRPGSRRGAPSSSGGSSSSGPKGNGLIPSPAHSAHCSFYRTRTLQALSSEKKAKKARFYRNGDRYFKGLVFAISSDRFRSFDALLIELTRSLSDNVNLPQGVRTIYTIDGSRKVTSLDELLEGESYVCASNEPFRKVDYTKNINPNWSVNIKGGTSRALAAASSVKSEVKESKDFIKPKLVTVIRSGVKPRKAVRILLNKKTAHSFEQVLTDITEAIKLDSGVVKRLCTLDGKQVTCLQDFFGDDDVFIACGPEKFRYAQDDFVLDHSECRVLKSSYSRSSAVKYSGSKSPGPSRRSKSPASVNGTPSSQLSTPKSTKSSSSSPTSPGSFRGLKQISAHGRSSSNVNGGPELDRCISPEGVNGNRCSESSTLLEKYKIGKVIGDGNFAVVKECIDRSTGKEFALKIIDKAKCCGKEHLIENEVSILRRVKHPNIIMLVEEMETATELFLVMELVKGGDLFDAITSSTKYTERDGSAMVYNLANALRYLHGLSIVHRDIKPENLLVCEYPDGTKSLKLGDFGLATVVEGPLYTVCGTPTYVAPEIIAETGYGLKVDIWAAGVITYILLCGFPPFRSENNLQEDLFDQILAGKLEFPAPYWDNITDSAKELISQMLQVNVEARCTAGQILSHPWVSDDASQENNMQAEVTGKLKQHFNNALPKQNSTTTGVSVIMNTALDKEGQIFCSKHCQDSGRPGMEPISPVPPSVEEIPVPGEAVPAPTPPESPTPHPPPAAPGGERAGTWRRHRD
The conditions noted are these: at 0.1 µM.

The target of assay [3] is MAP kinase-activated protein kinase 2 (Homo sapiens) (UniProt P49137). The conditions noted are these: at 0.1 µM.
The target is the same in assay [4]. The conditions noted are these: at 1 µM.
Assay [5] addresses MAP kinase-activated protein kinase 3 (Homo sapiens) (UniProt Q16644). The conditions noted are these: at 0.1 µM.
Assay [6] shares this target. The note with it: at 1 µM.
In assay [7] the target is Serine/threonine-protein kinase MARK1 (Homo sapiens) (UniProt Q9P0L2). The conditions noted are these: at 0.1 µM.
Assay [8] shares this target. The note with it: at 1 µM.
Assay [9] has as its target MAP/microtubule affinity-regulating kinase 3 (Homo sapiens) (UniProt P27448). The conditions noted are these: at 0.1 µM.
For assay [10] the target is unchanged. The conditions noted are these: at 1 µM.
For assay [11], the target named is T2, MAP/microtubule affinity-regulating kinase 4 (Homo sapiens) (UniProt Q96L34).
T2 sequence (whole entry): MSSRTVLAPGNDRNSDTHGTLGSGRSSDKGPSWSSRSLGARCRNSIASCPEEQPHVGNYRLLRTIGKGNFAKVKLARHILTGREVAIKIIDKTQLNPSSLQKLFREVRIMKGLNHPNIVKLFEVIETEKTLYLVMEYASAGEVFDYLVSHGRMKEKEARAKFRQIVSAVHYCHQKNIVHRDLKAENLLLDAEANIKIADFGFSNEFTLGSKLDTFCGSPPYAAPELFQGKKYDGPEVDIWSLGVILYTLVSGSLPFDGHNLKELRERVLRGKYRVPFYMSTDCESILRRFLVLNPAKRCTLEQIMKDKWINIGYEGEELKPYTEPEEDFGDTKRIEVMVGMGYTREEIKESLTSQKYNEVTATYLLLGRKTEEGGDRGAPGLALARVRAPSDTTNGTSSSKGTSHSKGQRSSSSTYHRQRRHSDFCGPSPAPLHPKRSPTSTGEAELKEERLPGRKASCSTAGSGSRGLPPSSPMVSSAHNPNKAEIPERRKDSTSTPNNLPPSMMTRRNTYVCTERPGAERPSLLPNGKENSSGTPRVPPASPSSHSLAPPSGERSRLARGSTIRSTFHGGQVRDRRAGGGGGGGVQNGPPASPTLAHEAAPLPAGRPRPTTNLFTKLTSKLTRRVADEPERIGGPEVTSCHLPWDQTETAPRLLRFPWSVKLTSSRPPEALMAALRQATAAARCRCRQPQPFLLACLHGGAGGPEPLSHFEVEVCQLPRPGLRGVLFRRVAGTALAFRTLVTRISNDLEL
The note with it: at 0.1 µM.

Assay [12] addresses T2, MAP/microtubule affinity-regulating kinase 4 (Homo sapiens). The note with it: at 1 µM.
Assay [13] deals with Maternal embryonic leucine zipper kinase (Homo sapiens) (UniProt Q14680). The conditions noted are these: at 0.1 µM.
Assay [14] shares this target. The note with it: at 1 µM.
The target of assay [15] is MAP kinase-interacting serine/threonine-protein kinase 1 (Homo sapiens) (UniProt Q9BUB5). The note with it: at 0.1 µM.
Assay [16] has the same target. The conditions noted are these: at 1 µM.
For assay [17], the target named is MAP kinase-interacting serine/threonine-protein kinase 2 (Homo sapiens) (UniProt Q9HBH9). The note with it: at 0.1 µM.
The target is the same in assay [18]. The conditions noted are these: at 1 µM.
In assay [19] the target is Serine/threonine-protein kinase MARK2 (Homo sapiens) (UniProt Q7KZI7). The conditions noted are these: at 0.1 µM.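 Note: mean percent inhibition of PAR-1Balpha kinase activity, reported from the GSK PKIS screen.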
Assay [20] has as its target T1, Serine/threonine-protein kinase DCLK2 (Homo sapiens). The conditions noted are these: at 1 µM.

A word on the inhibition: it is the drop in the measured response relative to a control, in per cent.

Chain of Serine/threonine-protein kinase MARK2 (Homo sapiens) (Q7KZI7 whole entry): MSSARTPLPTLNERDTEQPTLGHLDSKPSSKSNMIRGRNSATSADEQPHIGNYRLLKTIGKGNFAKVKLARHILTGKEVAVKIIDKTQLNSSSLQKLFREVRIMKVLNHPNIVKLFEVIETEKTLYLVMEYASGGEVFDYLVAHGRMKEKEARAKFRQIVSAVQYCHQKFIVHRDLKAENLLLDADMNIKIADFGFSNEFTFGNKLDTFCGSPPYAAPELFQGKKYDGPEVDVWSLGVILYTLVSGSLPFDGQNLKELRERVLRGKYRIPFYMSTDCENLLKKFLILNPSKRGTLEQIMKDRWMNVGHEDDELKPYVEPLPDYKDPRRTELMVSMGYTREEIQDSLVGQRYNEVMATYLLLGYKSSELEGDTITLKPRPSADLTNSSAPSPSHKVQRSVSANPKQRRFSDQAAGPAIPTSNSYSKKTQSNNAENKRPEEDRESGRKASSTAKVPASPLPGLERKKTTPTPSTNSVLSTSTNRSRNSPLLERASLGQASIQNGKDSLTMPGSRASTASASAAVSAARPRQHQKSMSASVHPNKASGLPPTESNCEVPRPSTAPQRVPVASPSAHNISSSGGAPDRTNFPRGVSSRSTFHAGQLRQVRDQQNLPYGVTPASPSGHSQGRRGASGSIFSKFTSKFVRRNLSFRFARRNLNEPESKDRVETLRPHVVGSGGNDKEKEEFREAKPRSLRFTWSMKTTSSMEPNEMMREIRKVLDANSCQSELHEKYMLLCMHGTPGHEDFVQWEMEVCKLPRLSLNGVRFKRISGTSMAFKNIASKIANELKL
Chain of Maternal embryonic leucine zipper kinase (Homo sapiens) (Q14680 whole entry, looked up): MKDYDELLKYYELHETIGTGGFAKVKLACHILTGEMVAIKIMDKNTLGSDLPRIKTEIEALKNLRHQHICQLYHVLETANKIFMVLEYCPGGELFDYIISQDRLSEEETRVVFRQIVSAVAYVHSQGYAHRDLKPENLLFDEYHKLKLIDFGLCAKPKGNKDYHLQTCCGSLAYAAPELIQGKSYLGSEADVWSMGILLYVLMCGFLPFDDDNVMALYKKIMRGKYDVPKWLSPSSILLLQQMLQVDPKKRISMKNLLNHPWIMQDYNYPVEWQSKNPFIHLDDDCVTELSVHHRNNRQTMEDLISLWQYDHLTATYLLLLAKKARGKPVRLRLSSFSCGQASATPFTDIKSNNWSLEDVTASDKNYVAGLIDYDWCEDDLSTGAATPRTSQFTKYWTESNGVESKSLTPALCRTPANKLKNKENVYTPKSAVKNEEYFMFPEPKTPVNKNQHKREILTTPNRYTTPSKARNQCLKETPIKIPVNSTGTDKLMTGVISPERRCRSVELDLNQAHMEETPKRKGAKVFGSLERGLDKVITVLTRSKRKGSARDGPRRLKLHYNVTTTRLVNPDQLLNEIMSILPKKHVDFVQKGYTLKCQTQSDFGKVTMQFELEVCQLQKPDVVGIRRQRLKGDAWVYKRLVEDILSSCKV
Chain of MAP/microtubule affinity-regulating kinase 3 (Homo sapiens) (P27448 whole entry, looked up): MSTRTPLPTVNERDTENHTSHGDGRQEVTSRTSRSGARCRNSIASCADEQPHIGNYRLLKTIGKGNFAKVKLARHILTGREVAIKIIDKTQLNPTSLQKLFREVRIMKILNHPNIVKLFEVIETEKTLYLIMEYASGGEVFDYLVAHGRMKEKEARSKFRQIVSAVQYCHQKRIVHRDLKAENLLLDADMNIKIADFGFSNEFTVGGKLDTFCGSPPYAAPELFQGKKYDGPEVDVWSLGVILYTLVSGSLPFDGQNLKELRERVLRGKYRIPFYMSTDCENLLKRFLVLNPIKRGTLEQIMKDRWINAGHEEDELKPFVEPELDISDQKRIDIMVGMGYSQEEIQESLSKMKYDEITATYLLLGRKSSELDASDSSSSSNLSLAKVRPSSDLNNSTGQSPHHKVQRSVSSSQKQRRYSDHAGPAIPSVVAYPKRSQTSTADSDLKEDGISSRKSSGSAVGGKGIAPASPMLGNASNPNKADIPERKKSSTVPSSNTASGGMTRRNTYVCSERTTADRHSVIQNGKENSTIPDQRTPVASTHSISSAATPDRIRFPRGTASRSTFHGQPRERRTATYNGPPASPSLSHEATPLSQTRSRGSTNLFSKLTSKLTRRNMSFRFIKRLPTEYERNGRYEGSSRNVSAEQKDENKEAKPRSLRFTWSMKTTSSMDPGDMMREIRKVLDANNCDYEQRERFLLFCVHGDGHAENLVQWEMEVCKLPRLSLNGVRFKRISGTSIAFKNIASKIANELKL
Chain of Death-associated protein kinase 1 (Homo sapiens) (P53355 whole entry, looked up): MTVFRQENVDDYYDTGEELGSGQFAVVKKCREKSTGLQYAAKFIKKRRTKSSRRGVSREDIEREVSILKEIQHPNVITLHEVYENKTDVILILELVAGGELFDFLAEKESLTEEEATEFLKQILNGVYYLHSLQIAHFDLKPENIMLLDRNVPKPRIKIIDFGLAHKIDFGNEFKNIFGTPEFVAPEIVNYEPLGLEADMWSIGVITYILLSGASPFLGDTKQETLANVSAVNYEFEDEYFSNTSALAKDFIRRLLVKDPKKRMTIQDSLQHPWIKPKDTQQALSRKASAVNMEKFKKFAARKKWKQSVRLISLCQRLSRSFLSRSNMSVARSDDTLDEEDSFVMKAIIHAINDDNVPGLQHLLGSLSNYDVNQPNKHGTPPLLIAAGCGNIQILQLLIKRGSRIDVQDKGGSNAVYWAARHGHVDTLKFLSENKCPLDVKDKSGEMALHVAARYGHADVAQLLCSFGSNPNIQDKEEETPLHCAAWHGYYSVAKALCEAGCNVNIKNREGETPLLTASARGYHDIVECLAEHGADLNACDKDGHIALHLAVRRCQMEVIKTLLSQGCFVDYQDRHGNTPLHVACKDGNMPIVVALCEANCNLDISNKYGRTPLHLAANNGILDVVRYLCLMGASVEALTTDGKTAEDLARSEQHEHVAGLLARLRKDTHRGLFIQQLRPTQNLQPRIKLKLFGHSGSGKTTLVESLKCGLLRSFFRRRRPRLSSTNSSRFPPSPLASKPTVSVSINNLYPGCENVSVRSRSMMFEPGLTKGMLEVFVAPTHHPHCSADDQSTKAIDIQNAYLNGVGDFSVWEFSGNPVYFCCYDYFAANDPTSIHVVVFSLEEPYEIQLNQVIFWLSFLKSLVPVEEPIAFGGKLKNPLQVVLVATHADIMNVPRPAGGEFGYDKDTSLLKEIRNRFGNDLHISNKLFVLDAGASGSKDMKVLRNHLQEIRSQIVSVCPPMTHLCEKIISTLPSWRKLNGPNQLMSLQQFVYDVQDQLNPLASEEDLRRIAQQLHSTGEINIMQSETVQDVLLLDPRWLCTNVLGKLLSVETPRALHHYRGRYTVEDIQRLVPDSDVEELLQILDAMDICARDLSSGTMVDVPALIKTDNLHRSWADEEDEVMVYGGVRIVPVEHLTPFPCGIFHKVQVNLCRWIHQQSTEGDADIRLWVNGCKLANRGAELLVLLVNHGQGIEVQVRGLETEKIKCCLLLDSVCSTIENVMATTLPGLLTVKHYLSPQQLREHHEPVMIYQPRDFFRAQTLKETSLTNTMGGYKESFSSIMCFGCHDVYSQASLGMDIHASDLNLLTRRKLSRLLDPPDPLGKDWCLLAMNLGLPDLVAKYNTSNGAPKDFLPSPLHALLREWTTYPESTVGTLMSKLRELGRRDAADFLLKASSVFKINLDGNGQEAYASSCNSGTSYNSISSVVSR
Chain of MAP kinase-activated protein kinase 2 (Homo sapiens) (P49137 whole entry, looked up): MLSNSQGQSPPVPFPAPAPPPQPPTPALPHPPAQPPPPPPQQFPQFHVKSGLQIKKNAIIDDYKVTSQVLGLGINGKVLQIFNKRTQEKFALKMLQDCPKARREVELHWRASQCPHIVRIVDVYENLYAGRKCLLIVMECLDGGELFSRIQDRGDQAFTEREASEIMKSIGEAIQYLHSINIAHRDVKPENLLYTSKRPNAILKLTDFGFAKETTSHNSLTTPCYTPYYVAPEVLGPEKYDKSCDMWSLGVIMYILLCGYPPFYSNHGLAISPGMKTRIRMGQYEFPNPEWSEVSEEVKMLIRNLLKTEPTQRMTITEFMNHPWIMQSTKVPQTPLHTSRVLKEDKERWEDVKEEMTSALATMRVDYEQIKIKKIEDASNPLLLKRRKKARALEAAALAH
Chain of MAP kinase-activated protein kinase 3 (Homo sapiens) (Q16644 whole entry, looked up): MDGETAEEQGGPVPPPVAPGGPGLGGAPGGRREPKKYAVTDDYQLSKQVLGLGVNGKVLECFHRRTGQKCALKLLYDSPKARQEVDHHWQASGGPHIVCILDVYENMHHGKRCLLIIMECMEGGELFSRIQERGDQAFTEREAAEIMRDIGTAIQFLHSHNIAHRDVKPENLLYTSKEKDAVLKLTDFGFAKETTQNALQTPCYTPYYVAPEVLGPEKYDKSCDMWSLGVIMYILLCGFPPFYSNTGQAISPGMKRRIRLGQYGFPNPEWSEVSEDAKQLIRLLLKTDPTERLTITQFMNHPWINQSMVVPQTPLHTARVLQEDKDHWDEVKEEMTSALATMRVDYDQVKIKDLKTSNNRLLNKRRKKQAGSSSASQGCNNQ
Chain of MAP kinase-interacting serine/threonine-protein kinase 2 (Homo sapiens) (Q9HBH9 whole entry, looked up): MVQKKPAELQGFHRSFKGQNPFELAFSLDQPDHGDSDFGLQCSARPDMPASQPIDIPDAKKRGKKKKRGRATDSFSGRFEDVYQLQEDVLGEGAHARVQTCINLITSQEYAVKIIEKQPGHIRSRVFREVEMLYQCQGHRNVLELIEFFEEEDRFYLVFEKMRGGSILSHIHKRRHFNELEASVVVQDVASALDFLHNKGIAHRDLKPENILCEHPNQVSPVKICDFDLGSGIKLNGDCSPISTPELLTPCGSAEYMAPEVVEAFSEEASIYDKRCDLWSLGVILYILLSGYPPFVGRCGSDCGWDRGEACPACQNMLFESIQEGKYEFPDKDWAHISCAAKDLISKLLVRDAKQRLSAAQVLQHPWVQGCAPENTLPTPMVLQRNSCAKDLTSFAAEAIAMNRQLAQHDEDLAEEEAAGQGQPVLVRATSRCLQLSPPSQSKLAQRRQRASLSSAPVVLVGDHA

On to `Fc1cccc(COc2ccc(Nc3ncnc4cc(-c5ccc[nH]5)sc34)cc2Cl)c1`, for which the inhibition in assay [1] was -2.65%; in [2] it was -2.61%; in assay [3] it was -0.38%; in assay [4], -0.64%; in assay [5] it was 0.31%; in assay [6], -0.26%. The inhibition was 1.53% in assay [7]; 2.14% in assay [8]; -1.42% in [9]; -1.25% in assay [10]; 1.49% in assay [11]; 1.57% in [12]. The inhibition in assay [13] is 4.24%; in assay [14], 5.38%; in assay [15], 1%; in [16] it was 7.21%; in assay [17] it was 0.75%; in [18], 3.83%. Besides, the inhibition in assay [19] is -1.15%.
On to `Nc1ncnc2occ(-c3ccc(NC(=O)Nc4cc(C(F)(F)F)cc(C(F)(F)F)c4)cc3)c12`, for which the inhibition in assay [1] is 3.18%; in assay [2], 0.95%; in [20] it was 1.34%; in assay [3] it was 0.92%; in [4] it was 0.1%; in [5], 2.58%. For the same compound, the inhibition was 4.92% in assay [6]; 0.83% in assay [7]; -0.19% in [8]; 3.3% in [9]; 2.35% in assay [10]; 1.32% in [11]. Besides, the inhibition is 1.47% in assay [12]; 0.21% in assay [13]; 3.24% in [15]; 12.2% in [16]; 0.38% in [17]; 7.49% in assay [18]. In addition, in assay [19], the inhibition is -1.98%.
As for `O=C1NC(=O)C(c2cccc(Cl)c2)=C1Nc1ccc(O)c(Cl)c1`, the inhibition is 2.13% in assay [1]; -0.44% in assay [2]; -0.92% in assay [20]; 0.03% in assay [3]; 0.04% in assay [4]; -0.58% in [5]. Moreover, the inhibition was 1.59% in assay [6]; 2.1% in assay [7]; 15.6% in assay [8]; 5.22% in assay [9]; 18.6% in assay [10]; 2.36% in [11]. In addition, the inhibition in assay [12] worked out at 17.3%; in assay [13] it was 0.77%; in assay [14] it was 6.85%; in assay [15], 0.35%; in [16] it was 7.25%; in [17], 0.54%. The inhibition came out at 1.96% in assay [18] and 0.55% in assay [19].
For the compound `CCn1c(-c2nonc2N)nc2cnc(Oc3cccc(NC(=O)c4ccc(OCCN5CCOCC5)cc4)c3)cc21`, the inhibition in assay [1] was -1.31%; in assay [2] it was 0.99%; in assay [20], 2.71%; in assay [3], 1.4%; in [4] it was 0.54%; in assay [5], 3.45%. In addition, the inhibition in assay [6] was 3.54%; in assay [7] it was 3.31%; in assay [8], 13.3%; in [9] it was 0.46%; in assay [10], 8.24%; in assay [11], 1.29%. The inhibition in assay [12] was found to be 4.43%; in [13], 10.4%; in [14], 50.5%; in assay [15] it was 3.45%; in assay [16], 13.3%; in [17] it was 3.73%. Further, the inhibition in assay [18] came to 21%; in [19], 1.17%.
Regarding `CC1=C(C(=O)Nc2ccc3[nH]ncc3c2)C(c2ccc(Cl)c(Cl)c2)CC(=O)N1` (stereo unspecified), the inhibition in assay [1] is -1.58%; in assay [20], 0.32%; in assay [3], 0.89%; in assay [4], -0.26%; in [5], 2.5%; in [6], 1.83%. Further, the inhibition in [7] was 0.33%; in assay [8], 5.92%; in [9], 2.97%; in assay [10], 9.26%; in assay [11] it was -0.78%; in assay [12], 3.04%. Also, the inhibition was -0.28% in assay [13]; 5.33% in [14]; 2.25% in assay [15]; 5.99% in assay [16]; 0.25% in assay [17]; 1.48% in assay [18]. In [19], the inhibition was -0.78%.
For `Nc1ncnc2occ(-c3ccc(NC(=O)Nc4cccc(C(F)(F)F)c4)cc3)c12`, the inhibition was 4.16% in [1]; 0.41% in assay [2]; 1.61% in assay [20]; 3.79% in assay [3]; 3.15% in [4]; 9.11% in assay [5]. The inhibition came out at 20.7% in [6]; 3.95% in assay [7]; 8.44% in assay [8]; 3.75% in [9]; 5.23% in assay [10]; 2.8% in assay [11]. Besides, the inhibition was 4.23% in assay [12]; 3.16% in [13]; 11.2% in assay [15]; 38.7% in assay [16]; 9.53% in assay [17]; 53.9% in [18]. Also, the inhibition in assay [19] was 1.27%.
`CN1CCC(C(=O)Nc2n[nH]c3nnc(-c4ccccc4)cc23)CC1`: the inhibition is -2.32% in assay [1]; 0.57% in assay [2]; -0.83% in assay [20]; -0.36% in assay [3]; -0.73% in assay [4]; -1.34% in assay [5]. The inhibition is -1.95% in assay [6]; 4.01% in assay [7]; 5.96% in assay [8]; 3.75% in assay [9]; 4.62% in [10]; 2.21% in assay [11]. The inhibition stood at 3.02% in [12]; 3.21% in assay [13]; 5.92% in assay [14]; 6.32% in assay [15]; 13.6% in [16]; 2.9% in assay [17]. Moreover, the inhibition in assay [18] worked out at 8.1%; in assay [19] it was 1.18%.

These data come from ChEMBL document CHEMBL1961873, “Compounds: GSK PKIS; Assays: Nanosyn kinase panel” (2012).
